Assay results taken from paper PMC5540273 (PLoS ONE, 2017).

Assays:
Settings in all cases: concentration: 1 μM,replicates: in singlicate; n = 1
BMX = test system: BMX
BRAF = test system: BRAF
BRK = test system: T1, BRK
T1 construct: gene PTK6

BRSK1 = test system: BRSK1
BRSK2 = test system: BRSK2
BTK = test system: BTK
BUB1 = test system: BUB1
CAMK1B = test system: CAMK1B
CAMK1D = test system: CAMK1D
CAMK1G = test system: CAMK1G
CAMK1 = test system: CAMK1
CAMK2A = test system: CAMK2A
CAMK2B = test system: CAMK2B
CAMK2D = test system: CAMK2D
CAMK2G = test system: CAMK2G
CAMK4 = test system: CAMK4
CAMKK1 = test system: CAMKK1
CAMKK2 = test system: CAMKK2
CASK = test system: CASK
CDC2L1 = test system: T2, CDC2L1
T2 construct: gene CDK11B
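Also: KINOMEscan kinase panel screen.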

SMILES | %Inh (BMX) | %Inh (BRAF) | %Inh (BRK) | %Inh (BRSK1) | %Inh (BRSK2) | %Inh (BTK) | %Inh (BUB1) | %Inh (CAMK1B) | %Inh (CAMK1D) | %Inh (CAMK1G) | %Inh (CAMK1) | %Inh (CAMK2A) | %Inh (CAMK2B) | %Inh (CAMK2D) | %Inh (CAMK2G) | %Inh (CAMK4) | %Inh (CAMKK1) | %Inh (CAMKK2) | %Inh (CASK) | %Inh (CDC2L1)
C[C@@H](Oc1cc(-n2cnc3cc(-c4ccncc4)ccc32)sc1C(N)=O)c1ccccc1Cl [GSK479719] | 18% | 1% | 15% | 58% | 79% | 0% | 23% | 18% | 6% | 0% | 4% | 0% | 0% | 0% | 0% | 0% | 18% | 54% | 29% | 0%
C[C@@H](Oc1cc(-n2cnc3cc(-c4cnn(C)c4)ccc32)sc1C(N)=O)c1ccccc1Cl [GSK580432] | 22% | 0% | 0% | 82% | 93.3% | 0% | 27% | 22% | 31% | 26% | 39% | 0% | 9% | 23% | 25% | 0% | 59% | 90.3% | 23% | 0%
CC(C)S(=O)(=O)N1CCN(Cc2ccc3c(c2)nc(NC(=O)c2ccsc2)n3C[C@H](O)c2ccccc2)CC1 [GW635815] | 10% | 0% | 8% | 0% | 0% | 0% | 13% | 0% | 12% | 19% | 25% | 0% | 0% | 11% | 39% | 0% | 44% | 61% | 22% | 0%
CCn1c(-c2nonc2N)nc2cncc(Br)c21 [SB-738004] | 27% | 0% | 10% | 0% | 0% | 47% | 93.7% | 34% | 15% | 16% | 14% | 27% | 29% | 27% | 14% | 0% | 25% | 17% | 29% | 0%
O=C(Nc1cccc(Oc2ccc3nccn3n2)c1)Nc1cccc(C(F)(F)F)c1 | 0% | 88% | 0% | 5% | 13% | 0% | 7% | 0% | 12% | 0% | 5% | 0% | 0% | 0% | 0% | 0% | 5% | 0% | 26% | 1%
Cn1ccc2ncnc(Oc3ccc(NC(=O)Nc4ccnc(C(F)(F)F)c4)c(Cl)c3)c21 | 17% | 45% | 0% | 0% | 0% | 0% | 5% | 0% | 0% | 31% | 0% | 0% | 0% | 13% | 25% | 0% | 13% | 7% | 0% | 0%
C[C@@H]1CCN(C(=O)N2CCCC2)C[C@@H]1N(C)c1ncnc2[nH]ccc12 | 1% | 11% | 0% | 0% | 5% | 1% | 25% | 18% | 8% | 5% | 5% | 2% | 0% | 12% | 14% | 19% | 15% | 8% | 0% | 3%
C[C@@H]1CNc2c(sc3ccc4nc(-c5ccncc5)ccc4c23)C(=O)N1 | 0% | 0% | 0% | 64% | 59% | 0% | 77% | 0% | 25% | 0% | 19% | 25% | 23% | 22% | 14% | 13% | 27% | 47% | 0% | 4%
COc1ccc(Nc2nccc(N3CCC(NC(=O)c4cccc(C#N)c4)C3)n2)cc1 (centres unmarked) [GSK1379730] | 0% | 0% | 8% | 0% | 0% | 28% | 53% | 13% | 0% | 0% | 0% | 0% | 0% | 0% | 6% | 0% | 8% | 10% | 0% | 0%
Cc1ccc(C(=O)Nc2ccc(Oc3ccc4nc(NC(=O)C5CC5)cn4c3)c(F)c2)c(=O)n1-c1ccccc1 | 73% | 57% | 88% | 0% | 0% | 0% | 0% | 0% | 0% | 0% | 0% | 0% | 0% | 0% | 3% | 10% | 11% | 10% | 12% | 0%
Cc1ccc2c(-c3ccnc(Nc4ccc(C(F)(F)F)cc4)n3)cnn2n1 [GW819776] | 0% | 0% | 4% | 0% | 14% | 0% | 6% | 0% | 0% | 0% | 0% | 0% | 0% | 0% | 0% | 0% | 19% | 0% | 21% | 0%
Cn1ccc2ncnc(Oc3ccc(NC(=O)Nc4cccc(C(F)(F)F)c4)c(Cl)c3)c21 | 15% | 46% | 5% | 0% | 0% | 0% | 0% | 16% | 16% | 1% | 4% | 0% | 0% | 7% | 0% | 6% | 0% | 0% | 0% | 0%
C[C@@H](Oc1cc(-n2cnc3ccc(-c4ccncc4)cc32)sc1C(N)=O)c1ccccc1Cl [GSK483724] | 27% | 8% | 25% | 24% | 20% | 0% | 41% | 8% | 21% | 21% | 40% | 15% | 0% | 31% | 37% | 0% | 34% | 59% | 14% | 0%
NC(=O)Nc1sc(-c2ccc(F)cc2)cc1C(N)=O [GW789449] | 0% | 8% | 0% | 2% | 0% | 62% | 20% | 34% | 43% | 0% | 12% | 0% | 0% | 2% | 0% | 0% | 12% | 7% | 15% | 0%
O=C(Nc1n[nH]c2cc(-c3ccco3)ccc12)C1CC1 [SB-737447] | 0% | 0% | 0% | 31% | 46% | 0% | 0% | 0% | 0% | 100% | 5% | 39% | 34% | 3% | 4% | 0% | 4% | 5% | 17% | 0%
COC(=O)Nc1nc2cc(Oc3ccc(NC(=O)Nc4cc(C(F)(F)F)ccc4Cl)cc3)ccc2[nH]1.Cl [GW697465] | 95.2% | 41% | 12% | 0% | 0% | 7% | 67% | 0% | 13% | 0% | 5% | 0% | 0% | 0% | 7% | 0% | 2% | 0% | 0% | 0%
O=C(Nc1ccc(Oc2ccc3nc(NC(=O)C4CC4)cn3n2)c(F)c1)c1cccn(-c2ccccc2)c1=O | 46% | 41% | 72% | 3% | 5% | 0% | 0% | 0% | 14% | 0% | 5% | 1% | 0% | 3% | 2% | 21% | 11% | 1% | 3% | 13%
Cn1ccc2ncnc(Oc3ccc(NC(=O)Nc4cnn(C(C)(C)C)c4)c(Cl)c3)c21 | 0% | 77% | 0% | 0% | 12% | 0% | 0% | 9% | 0% | 0% | 9% | 0% | 17% | 0% | 2% | 7% | 0% | 0% | 10% | 0%
Cn1ccc2ncnc(Oc3ccc(NC(=O)Nc4cncc(C(F)(F)F)c4)c(Cl)c3)c21 | 0% | 52% | 0% | 0% | 0% | 0% | 0% | 0% | 0% | 0% | 0% | 0% | 0% | 0% | 0% | 0% | 0% | 14% | 0% | 0%
